# Source: PubChem BioAssay (NCATS)
# Several values for one entry are separate records, joined by “and”; a condition that tells them apart may be missing. Equal values may be shown once. Records with an inconclusive call do not appear. A structure can be active in one record and inactive in another. Activity calls are given as the source filed them. Unless noted, the call rests on the fitted dose curve; in most records, active means well fitted curve in the direction sought with a large enough effect; inconclusive means small, poorly fitted or top-dose-only effect, or another doubt; inactive means no such curve, though single readings can be large; an effect the other way counts as inactive or inconclusive.
# Assays:
# [1] = Primary qHTS for inhibitors of nuclear receptor binding SET domain protein 2 (NSD2) in an isogenic RCH-ACV NSD2 p.E1099K mutant (9B) (AID 1645876); further: nearly all actives have a fitted effect of over 70% in size; further: potency means the concentration at half of the fitted maximal effect
# [2] = Primary qHTS for inhibitors of nuclear receptor binding SET domain protein 2 (NSD2) in an RCH-ACV wild type WT cells (2C) (AID 1645877); further: nearly all actives have a fitted effect of over 70% in size; further: potency means the concentration at half of the fitted maximal effect
# [3] = target: Glutathione peroxidase 1 (Homo sapiens) (UniProt P07203); experiment: Primary qHTS Assay for Inhibitors of Recombinant Selenoprotein Glutathione Peroxidase 1 (GPX1) (AID 1845191); further: nearly all actives have a fitted effect of over 65% in size; further: potency means the concentration at half of the fitted maximal effect
# Glutathione peroxidase 1 (Homo sapiens), sequence (P07203 whole entry, looked up): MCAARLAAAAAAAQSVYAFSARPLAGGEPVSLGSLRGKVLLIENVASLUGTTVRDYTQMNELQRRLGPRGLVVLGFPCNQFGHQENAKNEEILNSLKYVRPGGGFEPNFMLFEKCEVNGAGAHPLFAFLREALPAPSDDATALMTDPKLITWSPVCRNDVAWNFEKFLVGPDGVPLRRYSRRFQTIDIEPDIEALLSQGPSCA
# In short: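 NADPH consumption tracked by fluorescence at 340/450 nm between t=0 and t=15 min, room temperature. Final mix: 10 nM GPX1, 100 nM glutathione reductase, 1 mM GSH, 0.5 mM NADPH, 0.5 mM cumene hydroperoxide, 0.01% BSA; 30 min compound–enzyme preincubation.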
# [4] = qHTS drug screen for cell cycle checkpoint inhibitors in PARPi-resistant BRCA-mutant ovarian cancer cell lines. (AID 1963452; calls by dose curve; further: potency means the concentration at half of the fitted maximal effect); conditions: PEO1/OlaR viability, CellTiter-Glo luminescence, 96 h; for Z-AUC: stronger effect = lower value
# In short: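 PEO1, PEO4 and PEO1/OlaR ovarian cancer cells, 600 per well, exposed 96 h at 37C to a dilution series. Viability read by CellTiter-Glo luminescence, normalized to DMSO and empty wells; activity summarized as Z-AUC.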
# [5] = target: Tyrosine-protein kinase Yes (Homo sapiens) (UniProt P07947); experiment: qHTS for small molecule inhibitors of Yes1 kinase: Primary Screen (AID 686947);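 further: plate controls were DMSO with enzyme for no effect and no-enzyme DMSO wells for full effect; nearly all actives have a fitted effect of over 60% in size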
# Tyrosine-protein kinase Yes (Homo sapiens), sequence (P07947 whole entry, looked up): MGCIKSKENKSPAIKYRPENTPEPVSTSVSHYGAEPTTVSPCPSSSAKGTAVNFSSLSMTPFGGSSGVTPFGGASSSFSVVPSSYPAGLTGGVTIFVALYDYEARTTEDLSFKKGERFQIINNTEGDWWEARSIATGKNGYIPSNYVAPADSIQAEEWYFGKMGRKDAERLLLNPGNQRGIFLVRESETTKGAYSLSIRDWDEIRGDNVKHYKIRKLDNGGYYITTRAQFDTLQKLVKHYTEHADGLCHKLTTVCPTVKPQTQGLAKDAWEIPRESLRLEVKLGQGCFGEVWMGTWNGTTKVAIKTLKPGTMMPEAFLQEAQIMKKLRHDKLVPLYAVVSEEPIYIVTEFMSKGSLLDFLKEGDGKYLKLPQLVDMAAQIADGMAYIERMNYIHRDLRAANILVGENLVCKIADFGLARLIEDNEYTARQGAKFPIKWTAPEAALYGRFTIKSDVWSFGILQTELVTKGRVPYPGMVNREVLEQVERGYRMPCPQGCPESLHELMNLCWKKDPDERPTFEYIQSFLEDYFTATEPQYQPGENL
# In short: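 ADP-Glo luminescence reports ADP formed by 4 nM Yes1 phosphorylating poly(E4Y) (0.3 mg/mL) with 0.1 mM ATP for 60 min at room temperature, following 20 min compound preincubation; normalised between DMSO wells with and without enzyme.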
# [6] = qHTS for small molecule inhibitors of Yes1 kinase: Counter Assay (AID 686950);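 further: no kinase present so only ADP-Glo detection of a fixed ADP amount is tested; luminescence from ADP-Glo reporting ADP in a fixed ATP and ADP mixture; series mostly up to about 77 µM; 0% = DMSO wells with ATP plus ADP and -100% = ATP-only wells without ADP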
# In short: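 ADP-Glo luminescence read after a 60 min room-temperature incubation of compound with an ATP/ADP mix (0.08 mM/0.02 mM) and no kinase, following a 20 min compound preincubation. Signal scaled between ATP+ADP (max) and 0.1 mM ATP-only (min) wells; Tris pH 7.5, Mg2+, DTT.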
# [7] = target: Phospholipid hydroperoxide glutathione peroxidase GPX4 (Homo sapiens) (UniProt P36969); experiment: Primary qHTS Assay for Inhibitors of Recombinant Selenoprotein Glutathione Peroxidase 4 (GPX4) (AID 1845192); further: nearly all actives have a fitted effect of over 65% in size
# Phospholipid hydroperoxide glutathione peroxidase GPX4 (Homo sapiens), sequence (P36969 whole entry, looked up): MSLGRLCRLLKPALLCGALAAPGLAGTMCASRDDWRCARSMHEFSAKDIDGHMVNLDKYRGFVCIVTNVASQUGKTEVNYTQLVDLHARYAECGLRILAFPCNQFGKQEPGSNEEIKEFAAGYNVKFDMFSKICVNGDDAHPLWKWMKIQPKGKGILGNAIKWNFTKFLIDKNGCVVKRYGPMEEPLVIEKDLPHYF
# In short: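 NADPH consumption followed by fluorescence at 340/450 nm, t=0 and after 15 min at room temperature. Reaction started with cumene hydroperoxide (0.5 mM final) after 30 min compound–GPX4 preincubation; final 200 nM GPX4, 100 nM GR, 1 mM GSH, 0.5 mM NADPH.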
# [8] = measured here: PEO1 parental Z-AUC
SMILES,Potency [1],Potency [2],Potency [3],Z-AUC [4],"Z-AUC [4, 8]",Z-AUC ([4]; measured here: PEO4 Z-AUC),outcome [5],outcome [6],Potency [7],Potency [4]
O=C(NO)C1(CS(=O)(=O)c2ccc(Oc3ccc(Cl)cc3)cc2)CCOCC1,16.6 µM (active),16.6 µM (active),inactive,1.18 (inactive),0.196,0.465,–,–,–,–
Nc1nonc1-c1nc2cnccc2n1C1CC1,20.6 µM (active),8.2 µM (active),inactive,–,–,–,inactive,inactive,–,–
COc1ccc(-c2ccc3c(N4CCOC[C@@H]4C)nc(N4CCOC[C@@H]4C)nc3n2)cc1CO,0.059 µM (active),0.0934 µM (active),18.3 µM (active),1.14 (inactive),0.497,0.69,–,–,–,–
Nc1ncccc1-c1nc2ccc(-c3ccccc3)nc2n1-c1ccc(C2(N)CCC2)cc1,0.118 µM (active),0.186 µM (active),23 µM (active),-0.599 (inactive),-0.0298,-0.137,–,–,–,–
C[C@@H](OC[C@@]1(c2ccccc2)CC[C@]2(CCC(=O)N2)CN1)c1cc(C(F)(F)F)cc(C(F)(F)F)c1,9.34 µM (active),9.34 µM (active),inactive,-0.524 (inactive),-0.495,-0.395,–,–,inactive,–
C/C(=C\c1csc(C)n1)[C@@H]1C[C@@H]2O[C@]2(C)CCC[C@H](C)[C@H](O)[C@@H](C)C(=O)C(C)(C)[C@@H](O)CC(=O)N1,0.934 µM (active),0.742 µM (active),inactive,-0.955 (inactive),-1.61,-1.78,–,–,–,–
N#Cc1ccc(Cn2cncc2CN2CCN(c3cccc(Cl)c3)C(=O)C2)cc1,4.68 µM (active),2.63 µM (active),inactive,-0.462 (inactive),-0.168,-0.142,–,–,–,–
Nc1nc2cc(-c3ccc4ncc(C(=O)N5CCOCC5)n4c3)ccc2o1,8.33 µM (active),9.34 µM (active),inactive,1.25 (inactive),0.336,0.353,–,–,–,–
COc1ccc2c(c1)[C@]1(C[C@H]1c1ccc3c(/C=C/c4ccc(CN5C[C@@H](C)O[C@@H](C)C5)cc4)n[nH]c3c1)C(=O)N2,1.32 µM (active),0.0295 µM (active),inactive,0.356 (inactive),-0.0342,-0.785,–,–,–,–
O=C(Nc1ncc(SCCN2CCCC2)s1)[C@]1(c2ccc(S(=O)(=O)C3CC3)cc2)C[C@H]1C1CCCCC1,10.5 µM (active),8.33 µM (active),inactive,0.2 (inactive),-0.0651,0.2,–,–,inactive,–
NC(=O)C1=C(O)[C@@]2(O)C(=O)C3=C(O)c4c(O)cccc4C[C@H]3C[C@H]2CC1=O,4.17 µM (active),3.32 µM (active),inactive,-0.543 (inactive),-1.08,-1.12,–,–,–,–
CO[C@H]1C[C@@H]2CC[C@@H](C)[C@@](O)(O2)C(=O)C(=O)N2CCCC[C@H]2C(=O)O[C@H]([C@H](C)C[C@@H]2CC[C@@H](OCCO)[C@H](OC)C2)CC(=O)[C@H](C)/C=C(/C)[C@@H](O)[C@@H](OC)C(=O)[C@H](C)C[C@H](C)/C=C\C=CC=C1C,0.118 µM (active),0.0742 µM (active),inactive,0.703 (inactive),0.778,0.68,–,–,–,–
CN[C@H]1CN(c2ccc3c(=O)c(C(=O)O)cn(-c4nccs4)c3n2)C[C@@H]1OC,0.135 µM (active),0.0762 µM (active),inactive,-0.941 (inactive),-1.7 and -1.57,-1.25 and -1.14,–,–,inactive,1.59 µM (active)
CCN(C)S(=O)(=O)Nc1ccc(F)c(C(=O)c2c[nH]c3ncc(-c4cnc(C5CC5)nc4)cc23)c1F,8.33 µM (active),7.42 µM (active),inactive,0.933 (inactive),0.554,0.574,–,–,–,–
CSc1ccc(C(=O)/C=C/c2cc(C)c(OC(C)(C)C(=O)O)c(C)c2)cc1,19.1 µM (active),17.1 µM (active),inactive,-0.442 (inactive),0.00794,-0.391,–,–,–,–
N#Cc1c(N)nc(N)nc1N[C@H](c1nc2c(F)ccc(Cl)c2c(=O)n1-c1cccnc1)C1CC1,0.417 µM (active),0.417 µM (active),inactive,-1.77 (inactive),-0.776,-0.121,–,–,inactive,–
C[C@H](NC(=O)c1c(N)nn2cccnc12)c1cc2cccc(C#Cc3cnn(C)c3)c2c(=O)n1-c1ccccc1,1.62 µM (active),3.62 µM (active),inactive,-0.378 (inactive),0.564,0.799,–,–,–,–
CC[C@@H]1[C@H](F)C(=O)N[C@@H]1COc1nccc2cc(C(N)=O)c(OC)cc12,14.8 µM (active),10.5 µM (active),inactive,-0.948 (inactive),-0.251,0.0982,–,–,–,–
[2H]C([2H])([2H])C(O)([C@@H](C)/C=C/[C@@H](C)[C@H]1CC[C@H]2/C(=C/C=C3C[C@@H](O)C[C@H](O)C3)CCC[C@]12C)C([2H])([2H])[2H],inactive,inactive,inactive,1.18 (inactive),0.263,0.327,–,–,–,–
C=CC(=O)N[C@H]1CN(c2nc(Nc3cn(C)nc3OC)c3ncn(C)c3n2)C[C@@H]1F,14.8 µM (active),20.9 µM (active),inactive,0.581 (inactive),0.0382,0.231,–,–,–,–
